The list is not random: actives were taken first. Their share in the collection is about 1.8%.
LYPLA2 counter = LYPLA2 inhibitors, primary screen, counter-screen for PME1 inhibitor project, biochemical, fluorescence polarization, FP-Rh probe ABPP. inhibition, % at 5.9 µM. recombinant LYPLA2. Acyl-protein thioesterase 2 (Homo sapiens), O95372. AID 2177, 2009. actives 0.38% (n = 320,000);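 active = inhibition above the screen-wide mean plus 3 SD, limit set per campaign, cut at about 26% in these data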
PME-1 inh = PME-1 inhibitors via competitive probe labeling, primary screen, biochemical, fluorescence polarization, FP-Rh probe, HTS | Protein phosphatase methylesterase 1 (Homo sapiens), Q9Y570 | recombinant PME-1 | inhibition, % at 5.9 µM | actives 0.53% (n = 320,000) | AID 2130, 2009;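 active = inhibition above the campaign mean of all compounds plus 3 SD, cut at about 26% in these data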;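 note: competitive labeling of PME-1 active site by serine hydrolase directed probe; inhibitors block probe labeling so polarization falls and inhibition rises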
GSTO1 inh = inhibitors of recombinant GSTO1, primary screen, counter-screen for RBBP9 inhibitor project, biochemical, fluorescence polarization; actives 1.1% (n = 300,000); inhibition, % at 5.96 µM; Glutathione S-transferase omega-1 (Homo sapiens), P78417; AID 1974, 2009; activity-based probe fluorescence polarization;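 active = inhibition above the campaign mean inhibition plus 3 SD, cut at about 35% in these data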
PAD4 inh = human PAD4 inhibitors, primary screen, biochemical, fluorescence polarization, 1536-well format; inhibition, % at 6.36 µM; Protein-arginine deiminase type-4 (Homo sapiens), Q9UM07; recombinant PAD4, RCA probe fluorescence polarization; actives 0.41% (n = 330,000);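 active = percent inhibition above a cutoff equal to the mean of all tested compounds plus 3 SD, cut at about 15% in these data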
Target sequence (Q9UM07 whole entry, looked up): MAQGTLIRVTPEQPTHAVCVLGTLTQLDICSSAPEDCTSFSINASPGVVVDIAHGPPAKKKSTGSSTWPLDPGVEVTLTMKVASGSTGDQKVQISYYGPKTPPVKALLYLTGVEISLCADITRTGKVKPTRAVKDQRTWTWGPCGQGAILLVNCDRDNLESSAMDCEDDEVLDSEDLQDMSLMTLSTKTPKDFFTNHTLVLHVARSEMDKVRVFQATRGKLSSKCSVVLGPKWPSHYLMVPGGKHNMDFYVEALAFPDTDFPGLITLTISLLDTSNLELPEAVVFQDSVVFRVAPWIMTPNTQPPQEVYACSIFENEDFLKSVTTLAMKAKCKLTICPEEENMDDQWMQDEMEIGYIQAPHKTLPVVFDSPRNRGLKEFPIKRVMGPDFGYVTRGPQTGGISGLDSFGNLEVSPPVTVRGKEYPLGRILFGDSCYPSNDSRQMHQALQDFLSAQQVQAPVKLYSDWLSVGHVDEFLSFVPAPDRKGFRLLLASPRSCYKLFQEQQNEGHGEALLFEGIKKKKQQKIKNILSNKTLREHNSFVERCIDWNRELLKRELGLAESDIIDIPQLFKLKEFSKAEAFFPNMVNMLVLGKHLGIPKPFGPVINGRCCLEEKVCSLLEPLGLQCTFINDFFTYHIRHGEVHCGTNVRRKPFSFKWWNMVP
LYPLA1 counter = LYPLA1 inhibitors, primary screen, counter-screen for PME1 inhibitor project, biochemical, fluorescence polarization, FP-Rh probe ABPP | Acyl-protein thioesterase 1 (Homo sapiens), O75608 | recombinant LYPLA1 | inhibition, % at 5.9 µM | actives 0.16% (n = 320,000) | AID 2174, 2009;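 active = inhibition above the mean of all tested compounds plus 3 SD, set per campaign, cut at about 14% in these data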;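 note: inhibitors block serine hydrolase probe labeling of LYPLA1 so polarization falls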
Fam108B counter = mouse Fam108B serine hydrolase inhibitors, primary screen, counter-screen for RBBP9 inhibitor project, biochemical, fluorescence polarization | recombinant Fam108B, FP-Rh probe fluorescence polarization | AID 1947, 2009 | inhibition, % at 9.51 µM | actives 0.33% (n = 300,000);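 active = inhibition above the screen mean inhibition plus 3 SD, computed separately per campaign, cut at about 18% in these data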;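 note: inhibitors lower polarization as less probe binds the enzyme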
Each line names hits and unclear results; the compound was inactive in the other large screens.

COc1ccc(-n2c(C)cc(/C=C3\C(=O)NN(c4ccccc4)C3=O)c2C)cc1	none
C=CCN(CC=C)C(=S)Nc1ccc2nsnc2c1	GSTO1 inh 42.0
NC(=S)N/N=C/c1cccc(O)c1O	GSTO1 inh 84.1
CCC(=O)Nc1ccc(N2CCCCC2)cc1	none
COc1ccc([C@H]2CC(=O)C=C(c3ccc4c(c3)OCCO4)C2)cc1	none (no result: GSTO1 inh, Fam108B counter)
CCCCN(C(=O)CSc1nnnn1C)c1c(N)n(Cc2ccccc2)c(=O)[nH]c1=O	none
CC(=O)N(C)C1=C(N2CCOCC2)C(=O)c2ccccc2C1=O	GSTO1 inh 59
NC(=S)N/N=C/c1ccccc1O	none
CC(NC(=O)c1ccccc1Cl)C(=O)OCc1cn2cc(Cl)ccc2n1 (stereo unspecified)	none (no result: LYPLA2 counter, PME-1 inh, GSTO1 inh, LYPLA1 counter, Fam108B counter)
COc1ccc(/C=N/Nc2cc(C)nc(-n3nc(C)cc3C)n2)cc1	PME-1 inh 32.8
O=C(c1ccc(F)cc1)N1CCC(C(=O)N2CCN(S(=O)(=O)c3cccc([N+](=O)[O-])c3)CC2)CC1	none
CCOC(=O)C1=C(CS(=O)(=O)c2ccccc2)NC(=O)NC1c1ccc(OC)c(OC)c1 (stereo unspecified)	none
O=C(COc1ccc(Cl)cc1)NC1=NN(c2ccccc2)C(=O)C1	GSTO1 inh 39.8
COc1ccccc1-c1c(C#N)c(N)nc2c1CCc1ccccc1-2	PME-1 inh 40
COc1ccc(NC(=O)Nc2ccc(OC)cc2)cc1	none
CCOc1ccc(NS(=O)(=O)c2ccc3c(c2)oc(=O)n3C)cc1	GSTO1 inh 36
CCOC(=O)C1=CNS(=O)(=O)NC1c1ccc(OC(C)=O)cc1 (stereo unspecified)	none (no result: LYPLA2 counter, PME-1 inh, GSTO1 inh, LYPLA1 counter, Fam108B counter)
COc1cccc(Oc2ccc(S(=O)(=O)N3CCCC3)cc2[N+](=O)[O-])c1	PME-1 inh 26.1
CC(C)=NNc1nc2sc3c(c2c(=O)[nH]1)CC(C)(C)OC3	PME-1 inh 36.3
COC(=O)c1c(C)[nH]c(C(=O)OCC(=O)c2ccc(C)s2)c1C	none (no result: LYPLA2 counter, PME-1 inh, GSTO1 inh, LYPLA1 counter, Fam108B counter)
Cc1csc(N/N=C/c2ccc(O)c([N+](=O)[O-])c2)n1	GSTO1 inh 84.3
CC(=O)c1ccc(S(=O)(=O)N2CCN(C)CC2)cc1	none
Cc1ccc2nsnc2c1NS(=O)(=O)c1c(C)ccc2nsnc12	PME-1 inh 31.5
CC(C)CCN1C(=O)c2cccc3c(N)ccc(c23)C1=O	PAD4 inh 24.0
CCOc1ccc(-c2nc(S(=O)(=O)c3ccccc3)c(N3CCC(C(N)=O)CC3)o2)cc1	none
Cc1cc(N/N=C/c2ccccc2O)nc(-c2ccccc2O)n1	Fam108B counter 19
COC(=O)c1ccc(NC(=O)C(=O)N2CCN(C(=S)Nc3cccc(OC)c3)CC2)cc1	LYPLA2 counter 56.1
CCC(C)N(CC(=O)Nc1cccc(C)c1C)C(=O)CCl (stereo unspecified)	GSTO1 inh 51.9
CCN(CC)c1nc(NN)nc(Nc2ccc(C)c(Cl)c2)n1	none
O=C(COC(=O)Cc1ccc(Br)cc1)NC1CCCC1	none (no result: LYPLA2 counter, PME-1 inh, GSTO1 inh, LYPLA1 counter, Fam108B counter)
COc1ccc(/C=N/NC(=O)c2nn(-c3ccccc3)c(=O)c3c(N)scc23)cc1	GSTO1 inh 53.4
Cc1[nH][nH]c(=O)c1C(c1ccc(Br)cc1)c1c(C)[nH][nH]c1=O	none
N#Cc1c(NC(=O)c2ccco2)sc2c1CCC2	GSTO1 inh 36.3
O=C(NC1CCCC1)C(c1ccc(F)cc1)N(Cc1ccc(F)cc1)C(=O)c1ccn[nH]1 (stereo unspecified)	none

Source: PubChem
